# Experimental data published in PubChem BioAssay.
# Records with an inconclusive call do not appear. The source made the active and inactive calls.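 Rule for the calls, unless noted: active = binding below the plate cutoff, the plate median minus 3 SD, with a reading above zero; inconclusive = below the plate cutoff but reading exactly zero; inactive = the rest.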
# Columns and labels:
# [1] = yeast TOR pathway RPL19A-GFP modulators, primary screen, cell-based, S. cerevisiae, multiplex flow cytometry (AID 1862; in the data active = percent of DMSO control GFP below about 86%;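 note: lower values mimic rapamycin by blocking the RPL19A rise seen in DMSO cells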); settings: S. cerevisiae RPL19A-GFP strain, flow cytometry fluorescence, 3 h; at 10 µM; stronger effect = lower value
# [2] = modulators of MEP2-GFP levels in yeast, primary screen, S. cerevisiae, multiplex flow cytometry (AID 1867;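 active = GFP response, as percent of the DMSO control, above the screen-wide mean plus 3 SD, about 139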;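 note: median GFP channel fluorescence of barcode-gated MEP2-GFP cells measured by flow cytometry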); settings: S. cerevisiae MEP2-GFP strain, 3 h, at 10 µM, stronger effect = higher value, 100% means same as DMSO wells
# [3] = modulators of CIT2-GFP expression in yeast, primary screen, S. cerevisiae, GFP fusion, multiplex flow cytometry (AID 1870;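 active = percent response above a set limit, the screen-wide mean plus 3 SD, cut at about 130% in these data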;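 note: barcoded CIT2-GFP strain pooled with four other GFP strains with rapamycin as positive control; median GFP fluorescence per well over plate mean of DMSO wells so 100% = DMSO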); settings: 3 h, at 10 µM, stronger effect = higher value
# [4] = modulators of LAP4-GFP expression in yeast, primary screen, S. cerevisiae, multiplex flow cytometry (AID 1873;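 active = GFP signal, as percent of the solvent control, above the screen mean plus 3 SD, about 149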); settings: 3 h, at 10 µM, stronger effect = higher value
# [5] = modulators of AGP1-GFP expression in yeast TOR pathway, primary screen, cell-based, multiplex flow cytometry, S. cerevisiae (AID 1887;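 active = GFP signal above the screen-wide mean plus 3 SD, that is over about 124.5% of the solvent control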;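 note: AGP1-GFP fusion strain of S. cerevisiae within a five-strain barcoded multiplex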); settings: 3 h, at 10 µM, stronger effect = higher value
# [6] = inhibitors of CD8+ T cell-vesicle binding, pilot screen, LFA-1/ICAM-1 modulator project, MLPCN validation set, flow cytometry (AID 2523;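 active = response below a set limit, under 55% cells CD8-positive and vesicle-bound, and CD8 cells' 90th-percentile brightness under 279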;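 for vesicle binding response: mean PE anti-B7-1 fluorescence of CD8+ cells relative to row control; 100% = QL9-loaded vesicles with DMSO vehicle in the same plate row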); settings: 2C mouse CD8+ T cells, at 7 µM, stronger effect = lower value; double positive events: measured here: CD8+/vesicle+ event percentage
# [7] = molecular target: Integrin beta-1 (Homo sapiens) + Integrin alpha-4 (Homo sapiens) (UniProt P13612+P05556); assay: inhibition of HUTS-21 binding to VLA-4, pilot screen, VLA-4 allosteric modulator project, U937 cells, HUTS-21 mAb, flow cytometry, validation set (AID 2674;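 active = inhibition above 50%, about 3 SD of the validation set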;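 note: antibody binding induced by the VLA-4 ligand LDV present at three times its Kd; 0% = LDV ligand with antibody and no compound and 100% = antibody without LDV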); settings: HUTS-21 LIBS mAb binding, at 6.7 µM, stronger effect = higher value, binding induced by LDV ligand
# [8] = superoxide lowering in aged yeast cells, pilot screen, validation compound set (AID 2706;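 active = superoxide response below 65% of plate, a cut near 3 SD across the whole screen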;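 note: yeast exposed to compound for one week at 30 degrees C before staining; 100% = mean of all compound wells on the same plate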); settings: S. cerevisiae aging, superoxide DHE fluorescence; at 10 µM; stronger effect = lower value
# [9] = molecular target: Beta-adrenergic receptor kinase 1 (Homo sapiens) (UniProt P25098); assay: GRK2 binders displacing RNA aptamer, biochemical, validation, human GRK2, bead flow cytometry (AID 488806;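 active = aptamer binding inhibition above 30%, about 3 SD of noise from non-fluorescent compounds; inactive = inhibition at or below 30%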); settings: bead-bound GRK2, FAM-aptamer displacement, at 10 µM, stronger effect = higher value
# [10] = molecular target: Beta-2 adrenergic receptor (Homo sapiens) (UniProt P07550); assay: beta2AR agonists driving receptor internalization, pilot screen, cell-based, FAP fluorogen, flow cytometry, validation set (AID 504459;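 active = percent response above 42, roughly 3 SD of non-fluorescent test compounds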;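 note: agonist-driven loss of surface beta2AR via internalization measured by FAP dye flow cytometry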); settings: Am2.2-beta2AR cells, FAP surface receptor flow cytometry; at 10 µM; stronger effect = higher value
# [11] = molecular target: AP-2 complex subunit beta (Homo sapiens) (UniProt P63010); assay: inhibitors of arrestin peptide binding to AP2, pilot screen, biochemical, validation set, GST-AP2 beads, flow cytometry (AID 504541;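 active = inhibition above 54%, about 3 SD of non-fluorescent compounds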;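 note: AP2 carries R879A mutation and is captured from E. coli lysate; bead-bound FITC arrestin peptide fluorescence measuring arrestin peptide binding to AP2; 0% = DMSO wells and 100% = excess unlabeled arrestin peptide control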); settings: FITC arrestin peptide, at 10 µM, stronger effect = higher value, AP2 beta2 appendage fragment, R879A mutant
# [12] = yeast V-ATPase proton transport modulators, S. cerevisiae, pHLuorin, HTS validation (AID 504600; in the data active = response above about 15%;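 note: plate controls were DMSO for no effect and reference compound for full effect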); settings: S. cerevisiae pHLuorin cytosolic pH, at 10 µM, stronger effect = higher value
# [13] = tested on: anti-desmoglein-3 scFv antibody binding to human DSG3; assay: inhibitors of anti-DSG3 scFv binding to DSG3, pilot screen, biochemical, validation compound set, bead-based, flow cytometry (AID 588368); settings: Protein G beads, DSG3-Fc, scFv-GFP binding, at 10 µM, stronger effect = lower value;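 note: signal is the median channel fluorescence of bead-bound GFP antibody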
# [14] = inhibitors of fungal efflux pumps CDR1, CDR2, MDR1, pilot screen, validation compound set, multiplex, phenotypic (AID 588506;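 active = efflux inhibition above 0.42, the validation set average plus 4 SD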;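 note: Nile Red retained in cells so higher fluorescence means more efflux inhibition; 0 = negative control wells and 1 = enniatin B 25 µM full block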); settings: S. cerevisiae pump-expressing triplex, Nile Red efflux flow cytometry; at 10 µM; stronger effect = higher value; the pumps come from Candida albicans
# [15] = molecular target: ATP-binding cassette sub-family B member 6 (Homo sapiens) (UniProt Q9NP58); assay: ABCB6 transporter inhibitors, pilot screen, K562-ABCB6 cells, flow cytometry, validation set (AID 588550;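 active = inhibition above the screen-wide mean plus 3 SD, about 51%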;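 note: 0% = DMSO wells and 100% = benzethonium chloride 70 µM positive control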); settings: K562-ABCB6 porphyrin accumulation, 1 h, at 10 µM, stronger effect = higher value
# [16] = promoters of myeloid differentiation in arrested cells, primary screen, cell-based, GFP/MAC1 double positive, flow cytometry, validation set (AID 588685;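 active = differentiation response of at least 50%, scaled between solvent and reference control, from cells with both markers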;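 note: compound exposure lasts four days before antibody staining and flow analysis; 0% = DMSO wells and 100% = 5 µM fulvestrant positive control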); settings: ER-HoxA9 marrow cells, stronger effect = higher value, normalized: vehicle 0, fulvestrant 100
# Sequence of Integrin beta-1 (Homo sapiens) + Integrin alpha-4 (Homo sapiens) (P05556 whole entry, looked up): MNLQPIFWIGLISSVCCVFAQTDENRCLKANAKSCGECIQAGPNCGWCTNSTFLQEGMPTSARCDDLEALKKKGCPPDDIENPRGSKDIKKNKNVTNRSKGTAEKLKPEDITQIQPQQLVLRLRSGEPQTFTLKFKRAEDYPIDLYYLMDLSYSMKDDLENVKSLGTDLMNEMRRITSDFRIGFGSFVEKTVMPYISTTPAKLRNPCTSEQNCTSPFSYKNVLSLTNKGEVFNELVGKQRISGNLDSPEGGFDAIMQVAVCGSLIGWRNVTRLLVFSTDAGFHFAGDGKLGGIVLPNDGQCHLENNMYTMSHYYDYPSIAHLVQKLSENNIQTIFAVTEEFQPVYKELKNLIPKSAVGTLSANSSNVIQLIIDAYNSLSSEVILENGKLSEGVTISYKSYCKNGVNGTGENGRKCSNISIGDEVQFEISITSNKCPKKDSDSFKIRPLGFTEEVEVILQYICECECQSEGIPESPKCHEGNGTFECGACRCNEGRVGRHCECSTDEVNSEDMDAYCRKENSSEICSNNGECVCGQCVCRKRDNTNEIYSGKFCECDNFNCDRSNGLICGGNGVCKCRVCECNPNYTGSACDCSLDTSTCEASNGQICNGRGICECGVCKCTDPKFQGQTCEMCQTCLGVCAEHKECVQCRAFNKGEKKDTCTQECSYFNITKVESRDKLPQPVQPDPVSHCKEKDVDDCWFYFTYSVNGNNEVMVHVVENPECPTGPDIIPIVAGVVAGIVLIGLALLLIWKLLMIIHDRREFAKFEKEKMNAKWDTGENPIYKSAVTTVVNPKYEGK
# Sequence of Integrin beta-1 (Homo sapiens) + Integrin alpha-4 (Homo sapiens) (P13612 whole entry, looked up): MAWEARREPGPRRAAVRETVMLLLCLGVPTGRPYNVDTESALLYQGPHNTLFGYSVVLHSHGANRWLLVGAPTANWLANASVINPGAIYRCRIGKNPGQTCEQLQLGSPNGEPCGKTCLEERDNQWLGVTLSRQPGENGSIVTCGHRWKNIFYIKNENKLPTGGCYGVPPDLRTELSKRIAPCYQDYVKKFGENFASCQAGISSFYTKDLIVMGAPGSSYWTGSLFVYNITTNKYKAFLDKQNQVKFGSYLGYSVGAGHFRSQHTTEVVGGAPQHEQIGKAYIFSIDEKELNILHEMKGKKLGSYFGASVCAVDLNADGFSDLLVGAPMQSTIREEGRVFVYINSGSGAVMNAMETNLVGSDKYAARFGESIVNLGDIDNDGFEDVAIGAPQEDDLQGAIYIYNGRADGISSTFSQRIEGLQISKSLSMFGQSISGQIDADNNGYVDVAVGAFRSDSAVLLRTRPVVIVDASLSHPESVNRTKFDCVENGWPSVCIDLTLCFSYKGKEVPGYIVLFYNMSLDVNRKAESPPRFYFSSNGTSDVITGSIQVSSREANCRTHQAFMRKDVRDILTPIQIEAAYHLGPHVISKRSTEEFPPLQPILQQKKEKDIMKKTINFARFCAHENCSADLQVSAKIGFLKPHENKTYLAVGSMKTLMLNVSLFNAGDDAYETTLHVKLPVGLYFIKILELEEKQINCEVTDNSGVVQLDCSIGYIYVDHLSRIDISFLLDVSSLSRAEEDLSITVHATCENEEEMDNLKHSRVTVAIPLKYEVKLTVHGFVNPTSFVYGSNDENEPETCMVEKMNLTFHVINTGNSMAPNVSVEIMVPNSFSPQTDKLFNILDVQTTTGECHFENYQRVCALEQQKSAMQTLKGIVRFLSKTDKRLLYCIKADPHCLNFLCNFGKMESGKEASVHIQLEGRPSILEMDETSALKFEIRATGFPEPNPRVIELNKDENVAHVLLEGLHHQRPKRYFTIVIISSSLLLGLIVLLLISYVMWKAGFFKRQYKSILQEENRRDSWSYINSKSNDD
# Sequence of ATP-binding cassette sub-family B member 6 (Homo sapiens) (Q9NP58 whole entry, looked up): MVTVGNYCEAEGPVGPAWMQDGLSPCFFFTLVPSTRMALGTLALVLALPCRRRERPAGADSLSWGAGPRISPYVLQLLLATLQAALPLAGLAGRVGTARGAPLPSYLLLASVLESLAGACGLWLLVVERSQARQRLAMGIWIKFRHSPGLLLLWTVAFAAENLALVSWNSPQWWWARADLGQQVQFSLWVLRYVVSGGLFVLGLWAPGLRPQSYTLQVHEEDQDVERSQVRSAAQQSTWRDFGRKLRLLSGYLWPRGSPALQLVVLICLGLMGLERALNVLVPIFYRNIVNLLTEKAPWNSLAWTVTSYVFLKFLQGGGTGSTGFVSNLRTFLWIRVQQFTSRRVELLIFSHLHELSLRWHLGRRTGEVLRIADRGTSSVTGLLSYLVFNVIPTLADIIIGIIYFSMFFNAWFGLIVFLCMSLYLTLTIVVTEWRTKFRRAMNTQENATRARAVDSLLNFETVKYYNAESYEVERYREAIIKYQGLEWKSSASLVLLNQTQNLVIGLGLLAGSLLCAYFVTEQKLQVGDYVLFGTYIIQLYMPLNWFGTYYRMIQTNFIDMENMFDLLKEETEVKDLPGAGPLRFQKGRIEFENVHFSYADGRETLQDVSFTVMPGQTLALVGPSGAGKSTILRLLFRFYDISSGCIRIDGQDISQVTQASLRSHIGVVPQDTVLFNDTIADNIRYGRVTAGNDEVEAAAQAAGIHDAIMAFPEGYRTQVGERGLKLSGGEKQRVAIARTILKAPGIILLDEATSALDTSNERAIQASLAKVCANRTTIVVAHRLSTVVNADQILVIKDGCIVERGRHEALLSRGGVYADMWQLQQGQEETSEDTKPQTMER
# Sequence of Beta-2 adrenergic receptor (Homo sapiens) (P07550 whole entry, looked up): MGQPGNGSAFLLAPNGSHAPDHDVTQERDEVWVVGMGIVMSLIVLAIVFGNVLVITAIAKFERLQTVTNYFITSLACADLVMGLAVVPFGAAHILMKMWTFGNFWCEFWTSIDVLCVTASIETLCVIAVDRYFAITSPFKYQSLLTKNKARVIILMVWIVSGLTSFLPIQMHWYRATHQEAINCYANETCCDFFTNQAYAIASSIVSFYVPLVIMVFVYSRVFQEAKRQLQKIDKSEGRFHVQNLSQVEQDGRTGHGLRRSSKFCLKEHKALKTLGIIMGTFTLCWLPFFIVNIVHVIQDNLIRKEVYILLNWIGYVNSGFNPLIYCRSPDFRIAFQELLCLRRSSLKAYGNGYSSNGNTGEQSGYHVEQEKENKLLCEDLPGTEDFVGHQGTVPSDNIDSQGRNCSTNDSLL
# Sequence of Beta-adrenergic receptor kinase 1 (Homo sapiens) (P25098 whole entry, looked up): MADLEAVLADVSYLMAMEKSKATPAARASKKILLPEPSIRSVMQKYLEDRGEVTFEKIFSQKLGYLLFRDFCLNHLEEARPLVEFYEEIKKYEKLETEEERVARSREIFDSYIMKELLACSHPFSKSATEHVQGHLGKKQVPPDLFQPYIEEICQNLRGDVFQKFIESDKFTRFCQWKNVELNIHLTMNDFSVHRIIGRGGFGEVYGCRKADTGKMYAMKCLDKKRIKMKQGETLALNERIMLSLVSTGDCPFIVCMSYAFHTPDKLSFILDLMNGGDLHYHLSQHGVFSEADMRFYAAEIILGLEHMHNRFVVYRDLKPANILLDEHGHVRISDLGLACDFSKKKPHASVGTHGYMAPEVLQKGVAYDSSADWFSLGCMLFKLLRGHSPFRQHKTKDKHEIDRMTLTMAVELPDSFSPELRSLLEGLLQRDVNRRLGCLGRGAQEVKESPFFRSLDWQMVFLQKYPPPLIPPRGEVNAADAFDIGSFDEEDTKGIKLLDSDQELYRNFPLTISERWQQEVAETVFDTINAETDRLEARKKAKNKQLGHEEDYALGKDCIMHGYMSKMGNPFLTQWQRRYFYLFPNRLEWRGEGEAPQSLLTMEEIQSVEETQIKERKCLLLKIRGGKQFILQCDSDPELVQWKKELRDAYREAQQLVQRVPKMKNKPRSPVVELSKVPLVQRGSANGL
# Sequence of AP-2 complex subunit beta (Homo sapiens) (P63010 whole entry, looked up, the tested form may be a part, one chain of several): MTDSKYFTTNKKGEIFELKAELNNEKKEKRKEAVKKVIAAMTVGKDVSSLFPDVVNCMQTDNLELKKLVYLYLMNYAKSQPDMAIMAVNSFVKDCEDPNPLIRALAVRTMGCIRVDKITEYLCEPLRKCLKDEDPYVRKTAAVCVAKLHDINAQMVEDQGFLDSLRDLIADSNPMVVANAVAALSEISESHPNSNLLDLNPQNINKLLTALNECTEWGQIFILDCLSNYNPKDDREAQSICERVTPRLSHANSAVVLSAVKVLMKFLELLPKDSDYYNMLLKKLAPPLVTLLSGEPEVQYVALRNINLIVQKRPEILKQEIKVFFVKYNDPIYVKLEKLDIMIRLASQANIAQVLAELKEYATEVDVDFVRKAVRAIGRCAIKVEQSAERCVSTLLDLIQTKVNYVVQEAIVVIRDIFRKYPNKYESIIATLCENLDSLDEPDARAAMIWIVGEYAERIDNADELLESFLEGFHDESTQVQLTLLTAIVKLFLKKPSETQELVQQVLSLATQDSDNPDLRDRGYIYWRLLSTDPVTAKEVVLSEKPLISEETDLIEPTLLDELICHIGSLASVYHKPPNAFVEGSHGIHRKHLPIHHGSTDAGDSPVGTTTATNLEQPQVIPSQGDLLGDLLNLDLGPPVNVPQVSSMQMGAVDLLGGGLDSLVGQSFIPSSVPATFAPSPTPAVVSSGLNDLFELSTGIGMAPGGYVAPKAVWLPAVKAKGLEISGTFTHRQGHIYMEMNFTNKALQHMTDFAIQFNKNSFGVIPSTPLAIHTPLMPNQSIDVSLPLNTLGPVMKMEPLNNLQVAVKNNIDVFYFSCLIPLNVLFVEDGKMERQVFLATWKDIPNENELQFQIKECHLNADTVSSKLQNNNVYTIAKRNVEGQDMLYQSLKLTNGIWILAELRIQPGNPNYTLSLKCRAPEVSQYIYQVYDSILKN
Compound,percent of DMSO control GFP [1],GFP response vs DMSO [2],percent response of DMSO control [3],GFP response vs DMSO [4],"GFP response, % of DMSO [5]",double positive events [6],vesicle binding response [6],inhibition [7],superoxide response (% of plate) [8],aptamer binding inhibition [9],response [10],inhibition [11],response [12],binding (% of control) [13],efflux inhibition (fraction of control) [14],inhibition [15],differentiation response [16]
CCCCOc1ccc(CC(=O)NO)cc1,87.8% (inactive),113% (inactive),106% (inactive),75.9% (inactive),75% (inactive),48.1%,214% (inactive),-3.24% (inactive),121% (inactive),-2% (inactive),-26.1% (inactive),3.29% (inactive),1.03% (inactive),104% (inactive),0.09 (inactive),9% (inactive),2.46% (inactive)
CC(CCCC(C)(C)O)NC(=O)c1ccc(OC2CCN(C(=O)C3CC3)CC2)cc1 (stereo not drawn),102% (inactive),96.3% (inactive),98.6% (inactive),108% (inactive),99.8% (inactive),60.9%,200% (inactive),20.1% (inactive),97.8% (inactive),1% (inactive),-15.1% (inactive),10.3% (inactive),-0.73% (inactive),101% (inactive),0.08 (inactive),3% (inactive),-12% (inactive)
CCOC(=O)c1cc2c(nc1N)CC(C)(CC)OC2 (stereo not drawn),101% (inactive),109% (inactive),91% (inactive),127% (inactive),100% (inactive),61.3%,170% (inactive),9.13% (inactive),97.3% (inactive),-1% (inactive),-13.4% (inactive),38.2% (inactive),-3.65% (inactive),105% (inactive),-0.24 (inactive),3% (inactive),60% (active)
CCOC(=O)C1C(=O)OC(C)(C)C1C(C)C(=O)c1ccc(C)cc1 (stereo not drawn),100% (inactive),103% (inactive),93.1% (inactive),110% (inactive),116% (inactive),61.9%,218% (inactive),-6.23% (inactive),118% (inactive),3% (inactive),-17.2% (inactive),-19% (inactive),-5.62% (inactive),102% (inactive),-0.09 (inactive),5% (inactive),13.7% (inactive)
COc1cc(C)nc(-n2nc(C)cc2OC)n1,101% (inactive),103% (inactive),96.6% (inactive),92.7% (inactive),102% (inactive),61.8%,5320% (inactive),-12.9% (inactive),88.7% (inactive),1% (inactive),-8.04% (inactive),2.91% (inactive),48.8% (active),95.9% (inactive),0.02 (inactive),2% (inactive),8.06% (inactive)
Cc1cccc2c(C(=O)O)cc(-c3cccnc3)nc12,104% (inactive),105% (inactive),95.4% (inactive),98% (inactive),101% (inactive),63.5%,140% (inactive),3.7% (inactive),102% (inactive),0% (inactive),-8.08% (inactive),-0.94% (inactive),2.28% (inactive),95% (inactive),-0.01 (inactive),-3% (inactive),7.09% (inactive)
COCCOC(=O)C1=C(C)NC(C)=C(C(=O)OC(C)C)C1c1cccc([N+](=O)[O-])c1 (stereo not drawn),102% (inactive),105% (inactive),111% (inactive),94.7% (inactive),99.4% (inactive),58.9%,182% (inactive),4.73% (inactive),106% (inactive),-1% (inactive),-6.98% (inactive),-3.69% (inactive),8.68% (inactive),97.4% (inactive),-0.17 (inactive),-4% (inactive),-10.5% (inactive)
CCc1cc(=O)oc2cc3occ(-c4ccc(OC)c(F)c4)c3cc12,96.8% (inactive),116% (inactive),111% (inactive),93% (inactive),87.7% (inactive),60.2%,260% (inactive),16.2% (inactive),88% (inactive),-1% (inactive),25.5% (inactive),6.17% (inactive),0.45% (inactive),107% (inactive),0.63 (active),15% (inactive),10.6% (inactive)
CCOC(=O)C1=C(N)Oc2c(c(=O)[nH]c3ccccc23)C1c1ccccc1 (stereo not drawn),100% (inactive),106% (inactive),91% (inactive),112% (inactive),107% (inactive),57.2%,179% (inactive),0.94% (inactive),103% (inactive),6% (inactive),3.69% (inactive),1.81% (inactive),1.75% (inactive),104% (inactive),0.01 (inactive),7% (inactive),-0.8% (inactive)
